Measured values: ChEMBL document CHEMBL1961873, “Compounds: GSK PKIS; Assays: Nanosyn kinase panel” (2012)

Legend:
[1] = target: RAC-alpha serine/threonine-protein kinase (Homo sapiens) (UniProt P31749); conditions: at 0.1 µM
[2] = target: RAC-alpha serine/threonine-protein kinase (Homo sapiens) (UniProt P31749); conditions: at 1 µM
[3] = target: RAC-beta serine/threonine-protein kinase (Homo sapiens) (UniProt P31751); conditions: at 0.1 µM
[4] = target: RAC-beta serine/threonine-protein kinase (Homo sapiens) (UniProt P31751); conditions: at 1 µM
[5] = target: RAC-gamma serine/threonine-protein kinase (Homo sapiens) (UniProt Q9Y243); conditions: at 0.1 µM
RAC-gamma serine/threonine-protein kinase (Homo sapiens), sequence (Q9Y243 whole entry): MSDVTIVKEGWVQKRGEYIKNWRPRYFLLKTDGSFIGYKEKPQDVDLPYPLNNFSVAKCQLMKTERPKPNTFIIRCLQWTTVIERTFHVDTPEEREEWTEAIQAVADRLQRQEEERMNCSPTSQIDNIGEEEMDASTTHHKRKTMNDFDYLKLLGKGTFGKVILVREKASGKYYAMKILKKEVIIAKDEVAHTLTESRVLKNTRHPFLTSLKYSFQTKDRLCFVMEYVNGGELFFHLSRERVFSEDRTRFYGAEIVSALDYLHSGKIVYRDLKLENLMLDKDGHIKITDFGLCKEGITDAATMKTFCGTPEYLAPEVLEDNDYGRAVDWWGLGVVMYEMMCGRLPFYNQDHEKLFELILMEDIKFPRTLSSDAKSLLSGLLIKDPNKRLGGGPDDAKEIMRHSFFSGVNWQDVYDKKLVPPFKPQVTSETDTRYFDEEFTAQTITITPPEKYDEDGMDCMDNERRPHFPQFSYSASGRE

[6] = target: RAC-gamma serine/threonine-protein kinase (Homo sapiens) (UniProt Q9Y243); conditions: at 1 µM
[7] = target: G protein-coupled receptor kinase 6 (Homo sapiens) (UniProt P43250); conditions: at 0.1 µM
[8] = target: G protein-coupled receptor kinase 6 (Homo sapiens) (UniProt P43250); conditions: at 1 µM
[9] = target: T1, Rhodopsin kinase GRK7 (Homo sapiens) (UniProt Q8WTQ7); conditions: at 0.1 µM
T1 sequence (whole entry): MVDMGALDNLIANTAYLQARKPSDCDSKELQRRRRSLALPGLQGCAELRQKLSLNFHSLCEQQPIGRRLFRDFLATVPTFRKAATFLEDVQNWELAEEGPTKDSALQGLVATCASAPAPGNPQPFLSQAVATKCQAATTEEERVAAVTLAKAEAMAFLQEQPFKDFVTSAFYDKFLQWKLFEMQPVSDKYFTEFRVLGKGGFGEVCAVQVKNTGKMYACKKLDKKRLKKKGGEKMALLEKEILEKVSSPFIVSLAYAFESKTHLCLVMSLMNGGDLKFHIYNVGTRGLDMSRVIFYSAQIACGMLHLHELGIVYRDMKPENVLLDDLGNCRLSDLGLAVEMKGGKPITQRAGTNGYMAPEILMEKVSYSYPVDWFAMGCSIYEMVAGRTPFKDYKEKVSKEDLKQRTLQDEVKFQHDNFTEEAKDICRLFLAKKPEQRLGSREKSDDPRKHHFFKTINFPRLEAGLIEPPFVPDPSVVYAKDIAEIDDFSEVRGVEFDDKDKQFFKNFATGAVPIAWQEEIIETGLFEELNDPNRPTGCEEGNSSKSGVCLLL

[10] = target: T1, Rhodopsin kinase GRK7 (Homo sapiens); conditions: at 1 µM
[11] = target: Serine/threonine-protein kinase MRCK alpha (Homo sapiens) (UniProt Q5VT25); conditions: at 0.1 µM
Serine/threonine-protein kinase MRCK alpha (Homo sapiens), sequence (Q5VT25 whole entry): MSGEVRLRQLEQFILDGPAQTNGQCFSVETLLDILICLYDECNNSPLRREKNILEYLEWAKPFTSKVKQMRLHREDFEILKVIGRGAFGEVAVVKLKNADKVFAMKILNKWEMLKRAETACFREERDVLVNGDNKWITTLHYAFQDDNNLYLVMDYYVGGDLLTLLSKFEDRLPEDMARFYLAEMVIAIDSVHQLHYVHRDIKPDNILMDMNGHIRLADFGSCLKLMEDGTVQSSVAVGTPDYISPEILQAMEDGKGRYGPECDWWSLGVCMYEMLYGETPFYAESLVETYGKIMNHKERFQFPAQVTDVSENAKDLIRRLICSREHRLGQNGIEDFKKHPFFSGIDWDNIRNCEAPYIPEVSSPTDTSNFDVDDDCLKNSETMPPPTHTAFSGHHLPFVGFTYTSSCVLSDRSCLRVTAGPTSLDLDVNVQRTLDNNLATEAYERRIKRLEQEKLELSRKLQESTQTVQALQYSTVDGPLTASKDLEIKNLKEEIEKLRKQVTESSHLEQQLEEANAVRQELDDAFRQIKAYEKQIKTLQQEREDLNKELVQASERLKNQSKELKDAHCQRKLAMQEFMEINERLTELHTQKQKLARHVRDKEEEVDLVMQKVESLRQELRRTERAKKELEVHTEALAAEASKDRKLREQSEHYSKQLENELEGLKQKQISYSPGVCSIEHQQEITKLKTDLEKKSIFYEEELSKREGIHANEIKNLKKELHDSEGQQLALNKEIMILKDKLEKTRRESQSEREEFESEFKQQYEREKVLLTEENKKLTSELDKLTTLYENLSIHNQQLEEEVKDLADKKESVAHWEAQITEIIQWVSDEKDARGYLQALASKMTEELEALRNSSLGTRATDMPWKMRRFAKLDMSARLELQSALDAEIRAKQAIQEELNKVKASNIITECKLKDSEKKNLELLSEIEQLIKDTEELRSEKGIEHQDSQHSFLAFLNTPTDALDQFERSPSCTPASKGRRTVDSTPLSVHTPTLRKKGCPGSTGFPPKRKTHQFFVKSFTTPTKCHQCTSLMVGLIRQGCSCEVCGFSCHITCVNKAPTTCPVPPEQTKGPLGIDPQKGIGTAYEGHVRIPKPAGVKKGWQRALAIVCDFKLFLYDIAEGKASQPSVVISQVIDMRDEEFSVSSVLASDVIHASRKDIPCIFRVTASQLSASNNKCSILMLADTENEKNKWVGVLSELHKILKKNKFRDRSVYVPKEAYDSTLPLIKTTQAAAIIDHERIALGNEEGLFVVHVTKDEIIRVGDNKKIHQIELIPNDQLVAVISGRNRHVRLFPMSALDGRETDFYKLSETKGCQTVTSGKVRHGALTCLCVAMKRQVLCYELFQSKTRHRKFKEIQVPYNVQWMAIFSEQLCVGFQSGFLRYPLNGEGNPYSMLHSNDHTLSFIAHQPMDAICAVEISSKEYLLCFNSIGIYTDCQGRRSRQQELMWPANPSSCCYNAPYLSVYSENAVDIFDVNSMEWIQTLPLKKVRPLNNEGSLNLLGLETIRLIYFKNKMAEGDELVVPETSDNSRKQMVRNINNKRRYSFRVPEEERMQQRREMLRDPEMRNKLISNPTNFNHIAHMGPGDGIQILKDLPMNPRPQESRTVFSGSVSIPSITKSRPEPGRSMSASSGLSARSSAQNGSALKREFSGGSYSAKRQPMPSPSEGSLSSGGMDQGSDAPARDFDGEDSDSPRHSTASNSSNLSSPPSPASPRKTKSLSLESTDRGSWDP

[12] = target: Serine/threonine-protein kinase MRCK alpha (Homo sapiens) (UniProt Q5VT25); conditions: at 1 µM
[13] = target: Serine/threonine-protein kinase MRCK beta (Homo sapiens) (UniProt Q9Y5S2); conditions: at 0.1 µM
Serine/threonine-protein kinase MRCK beta (Homo sapiens), sequence (Q9Y5S2 whole entry): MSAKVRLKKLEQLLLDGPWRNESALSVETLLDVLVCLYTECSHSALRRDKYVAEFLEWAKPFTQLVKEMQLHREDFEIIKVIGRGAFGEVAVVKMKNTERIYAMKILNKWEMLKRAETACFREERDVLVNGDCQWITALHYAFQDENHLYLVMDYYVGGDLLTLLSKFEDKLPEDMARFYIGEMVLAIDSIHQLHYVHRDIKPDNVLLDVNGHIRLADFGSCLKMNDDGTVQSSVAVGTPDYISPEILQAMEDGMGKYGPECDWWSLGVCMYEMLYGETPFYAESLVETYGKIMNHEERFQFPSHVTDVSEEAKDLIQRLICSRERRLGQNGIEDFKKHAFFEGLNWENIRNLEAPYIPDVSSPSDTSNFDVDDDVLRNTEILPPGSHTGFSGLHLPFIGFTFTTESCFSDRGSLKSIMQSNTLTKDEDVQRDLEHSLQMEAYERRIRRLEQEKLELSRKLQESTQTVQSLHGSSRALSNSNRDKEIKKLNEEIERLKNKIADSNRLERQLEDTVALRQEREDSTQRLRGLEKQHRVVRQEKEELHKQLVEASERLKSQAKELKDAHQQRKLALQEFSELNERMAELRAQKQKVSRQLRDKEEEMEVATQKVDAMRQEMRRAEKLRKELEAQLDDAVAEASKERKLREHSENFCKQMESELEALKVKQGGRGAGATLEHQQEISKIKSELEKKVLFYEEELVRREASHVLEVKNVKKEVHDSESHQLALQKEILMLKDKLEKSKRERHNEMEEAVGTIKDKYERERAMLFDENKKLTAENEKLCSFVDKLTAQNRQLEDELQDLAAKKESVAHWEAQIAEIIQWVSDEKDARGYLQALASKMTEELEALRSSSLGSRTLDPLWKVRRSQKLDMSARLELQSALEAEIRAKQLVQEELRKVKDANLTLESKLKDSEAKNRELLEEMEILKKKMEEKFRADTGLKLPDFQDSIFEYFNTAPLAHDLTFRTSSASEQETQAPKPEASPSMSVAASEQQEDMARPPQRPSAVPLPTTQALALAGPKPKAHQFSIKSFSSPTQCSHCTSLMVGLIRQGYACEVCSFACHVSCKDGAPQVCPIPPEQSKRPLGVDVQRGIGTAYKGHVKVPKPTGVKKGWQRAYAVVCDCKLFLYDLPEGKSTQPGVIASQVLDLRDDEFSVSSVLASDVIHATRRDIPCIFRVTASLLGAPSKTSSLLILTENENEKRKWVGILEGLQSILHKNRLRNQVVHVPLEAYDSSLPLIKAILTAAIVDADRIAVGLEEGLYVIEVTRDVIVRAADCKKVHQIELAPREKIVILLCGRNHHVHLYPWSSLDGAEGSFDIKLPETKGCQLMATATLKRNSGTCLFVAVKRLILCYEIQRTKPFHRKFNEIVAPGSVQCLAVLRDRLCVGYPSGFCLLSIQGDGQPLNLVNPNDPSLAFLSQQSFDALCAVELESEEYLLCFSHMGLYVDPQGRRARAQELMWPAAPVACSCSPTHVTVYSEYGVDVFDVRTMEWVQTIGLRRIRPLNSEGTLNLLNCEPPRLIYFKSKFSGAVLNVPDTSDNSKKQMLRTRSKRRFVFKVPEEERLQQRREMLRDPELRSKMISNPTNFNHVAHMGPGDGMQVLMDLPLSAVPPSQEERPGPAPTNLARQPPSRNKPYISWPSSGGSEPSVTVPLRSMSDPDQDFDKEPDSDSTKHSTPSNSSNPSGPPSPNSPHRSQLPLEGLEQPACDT

[14] = target: Serine/threonine-protein kinase MRCK beta (Homo sapiens) (UniProt Q9Y5S2); conditions: at 1 µM
[15] = target: Ribosomal protein S6 kinase alpha-5 (Homo sapiens) (UniProt O75582); conditions: at 0.1 µM
[16] = target: Ribosomal protein S6 kinase alpha-5 (Homo sapiens) (UniProt O75582); conditions: at 1 µM
[17] = target: Ribosomal protein S6 kinase alpha-4 (Homo sapiens) (UniProt O75676); conditions: at 0.1 µM
[18] = target: Ribosomal protein S6 kinase alpha-4 (Homo sapiens) (UniProt O75676); conditions: at 1 µM
[19] = target: Ribosomal protein S6 kinase beta-1 (Homo sapiens) (UniProt P23443); conditions: at 0.1 µM
Ribosomal protein S6 kinase beta-1 (Homo sapiens), sequence (P23443 whole entry, looked up): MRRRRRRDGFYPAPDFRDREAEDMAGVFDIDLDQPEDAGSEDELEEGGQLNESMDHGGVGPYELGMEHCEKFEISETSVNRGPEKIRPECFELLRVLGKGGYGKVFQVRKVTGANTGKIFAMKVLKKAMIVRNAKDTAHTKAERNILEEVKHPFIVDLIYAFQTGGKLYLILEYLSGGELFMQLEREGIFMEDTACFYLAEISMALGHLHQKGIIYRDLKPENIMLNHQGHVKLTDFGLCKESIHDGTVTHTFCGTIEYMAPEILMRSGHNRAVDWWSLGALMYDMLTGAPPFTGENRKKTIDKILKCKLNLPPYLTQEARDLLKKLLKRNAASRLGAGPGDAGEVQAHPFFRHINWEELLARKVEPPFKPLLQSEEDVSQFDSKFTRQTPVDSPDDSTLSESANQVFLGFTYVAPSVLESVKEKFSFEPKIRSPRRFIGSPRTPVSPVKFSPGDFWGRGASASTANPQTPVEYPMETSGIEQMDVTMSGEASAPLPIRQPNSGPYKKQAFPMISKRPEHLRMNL

[20] = target: Ribosomal protein S6 kinase beta-1 (Homo sapiens) (UniProt P23443); conditions: at 1 µM

RAC-beta serine/threonine-protein kinase (Homo sapiens), sequence (P31751 whole entry): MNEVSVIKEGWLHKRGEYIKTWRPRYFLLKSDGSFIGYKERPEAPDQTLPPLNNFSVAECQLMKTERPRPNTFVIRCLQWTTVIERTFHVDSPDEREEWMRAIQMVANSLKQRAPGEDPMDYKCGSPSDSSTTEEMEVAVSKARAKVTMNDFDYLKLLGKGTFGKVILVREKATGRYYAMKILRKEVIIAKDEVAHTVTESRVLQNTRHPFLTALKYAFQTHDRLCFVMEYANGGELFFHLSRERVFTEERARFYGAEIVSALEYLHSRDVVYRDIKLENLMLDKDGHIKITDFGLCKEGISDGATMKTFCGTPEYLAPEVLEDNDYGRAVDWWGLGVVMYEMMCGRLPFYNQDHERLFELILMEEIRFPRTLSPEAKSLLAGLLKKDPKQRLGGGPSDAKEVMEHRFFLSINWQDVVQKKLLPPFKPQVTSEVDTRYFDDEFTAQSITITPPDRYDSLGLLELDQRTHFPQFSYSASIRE

Row | SMILES | inhibition [1] | inhibition [2] | inhibition [3] | inhibition [4] | inhibition [5] | inhibition [6] | inhibition [7] | inhibition [8] | inhibition [9] | inhibition [10] | inhibition [11] | inhibition [12] | inhibition [13] | inhibition [14] | inhibition [15] | inhibition [16] | inhibition [17] | inhibition [18] | inhibition [19] | inhibition [20]
1 | CCn1c(-c2nonc2N)nc2ccc(F)cc21 | 0.42% | 0.42% | 1.94% | 2.93% | 1.09% | 2.41% | 9.58% | 11.3% | 5.6% | 11.3% | -0.42% | 3.28% | -0.61% | 1.2% | 7.13% | 21.2% | 3.5% | 10.8% | 3.92% | 28.4%
2 | Cc1ccc(O)cc1Nc1ccnc2ccc(S(C)(=O)=O)cc12 | 0.79% | 0.22% | 2.36% | 1.9% | 1.87% | 4.72% | 6.06% | 7.8% | 3.42% | 9.64% | -0.59% | 3.17% | -0.33% | 1.42% | 11.4% | 9.44% | 2.55% | 3.94% | 3.76% | 2.87%
3 | Cc1ccc(Nc2ccnc(Nc3cccc(C(N)=O)c3)n2)cc1O | -3.35% | -2.06% | -1.66% | -2.15% | -2.03% | -1.07% | 1.49% | 6.26% | 1.62% | 0.17% | -0.17% | 1.81% | -0.24% | -0.07% | 1.2% | 1.01% | 2.41% | 4.49% | 1.61% | 6.47%
4 | Cc1cc(Cl)cc2c1NC(=O)C2=NNc1ccc(S(N)(=O)=O)cc1 | 0.38% | 0.03% | 0.6% | 1.11% | 0.3% | 0.71% | 7.71% | 11% | 5.48% | 13.2% | 0.98% | 2.69% | 0.17% | -0.38% | 3.06% | 2.08% | 2.85% | 3.47% | 0.25% | 2.34%
5 | NS(=O)(=O)c1ccc(N/N=C2\C(=O)Nc3ccc(Cl)cc32)cc1 | 1.17% | 1.19% | 3.01% | 2.43% | 1.79% | 1.82% | 4.41% | 8.19% | 2.49% | 2.98% | -0.18% | 2.52% | 0.03% | 0.67% | -2.92% | -0.64% | 2.66% | 5.77% | 1.75% | 2.32%
6 | CC(C)c1ccc(Nc2nccc(-c3cnn4ncccc34)n2)cc1 | 0.38% | 0.64% | 1.28% | 1.13% | 1.09% | 1.51% | 4.74% | 3.14% | 2.17% | 3.19% | -1.68% | -0.92% | -1.18% | -0.74% | 0.84% | 1.36% | 1.31% | 2.98% | 0.78% | 1.58%
7 | COc1ccc(-c2nn3ncccc3c2-c2ccnc(Nc3cccc(C(F)(F)F)c3)n2)cc1 | 0.68% | 0.72% | 1.23% | 1.84% | 0.37% | 1.95% | 3.32% | 2.16% | 5.25% | 1.87% | -3.04% | 1.22% | 0.66% | -0.13% | 1.92% | -0.09% | 2.61% | 1.73% | 1.77% | 0.85%
8 | c1ccc(Cc2nc3ccc(Nc4ncnc5ccccc45)cc3[nH]2)cc1 | 0.62% | 0.65% | 1.38% | 1.4% | 1.19% | 0.88% | 3.39% | 3.05% | 0.46% | -1.96% | -0.57% | -0.25% | -0.96% | -0.17% | 2.76% | 4.26% | 0.49% | 2.83% | 0.76% | 2.79%
9 | CN(c1ccc(NC(=O)Nc2ccc(OC(F)(F)F)cc2)cc1)c1ccnc(Nc2cccc(S(N)(=O)=O)c2)n1 | 0.77% | 0.88% | 0.51% | 1.22% | 0.16% | 2.79% | -5.14% | -2.97% | 3.47% | -1.66% | -5.74% | -0.82% | -0.58% | -2.72% | 0.92% | -1.11% | 2% | 4.78% | -0.25% | 1.95%
10 | Nc1ccc(C#Cc2cncnc2Nc2ccc(OCc3cccc(F)c3)c(Cl)c2)cc1 | 0.15% | 1.42% | 1.06% | 1.24% | 0.3% | 2.19% | 0.63% | 0.83% | 5.58% | 1.26% | -1.73% | 0.19% | 1.04% | 1.18% | 1.3% | -0.19% | 1.93% | 3.14% | 0.9% | 0.85%
11 | Cc1ccc2c(-c3ccnc(Nc4cccc(C(F)(F)F)c4)n3)c(-c3ccccc3)nn2n1 | 0.89% | 1.19% | 0.8% | 2.31% | 0.73% | 4.19% | 2.15% | 2.48% | 10.5% | 3.2% | 1.06% | 5.98% | 0.83% | 1.46% | -3.38% | -4.64% | 2.52% | 3.99% | 2.1% | 2.71%
12 | COC(=O)Nc1nc2cc(Oc3ccc(NC(=O)Nc4cccc(Br)c4)cc3)ccc2[nH]1 | 0.46% | 0.17% | 1.35% | 1.01% | 1.37% | -2.06% | 4.28% | 6.2% | 3.16% | 25.9% | 0.43% | 0.85% | 1.24% | -0.22% | 2.67% | 1.7% | 2.29% | 2.39% | 2% | 3.21%
13 | Oc1cccc(-c2nc(-c3ccccc3)[nH]c2-c2ccncc2)c1 | -0.1% | 1.39% | 2.18% | 2.47% | 0.82% | 3.85% | 6.53% | 4.9% | 1.3% | -0.71% | -0.93% | 2.63% | -0.32% | 0.92% | 3.05% | 4.64% | 1.9% | 3.89% | 1.55% | 6.44%
14 | C[C@@H](Oc1cc(-n2cnc3ccc(OC[C@@H](O)CO)cc32)sc1C(N)=O)c1ccccc1Cl | -0.94% | -0.9% | -0.48% | -0.32% | 0.07% | -0.44% | 1.08% | 4.23% | -4.63% | 3.37% | -0.35% | 4.31% | 1.02% | 3.59% | -1.23% | -0.54% | 0.35% | 1.7% | 0.75% | 1.5%
